Only a selection was taken, and hits are over-represented in it overall.
ST2 inh – blocks human ST2 binding to IL-33; AlphaLISA ST2-Fc/biotin-IL-33 interaction, 1 h; inhibition, % for hits at 17 µM; AID 1259354; 2.3% of 78,000 active; in the data active = inhibition above about 30%
Target sequence (Q01638 whole entry, looked up): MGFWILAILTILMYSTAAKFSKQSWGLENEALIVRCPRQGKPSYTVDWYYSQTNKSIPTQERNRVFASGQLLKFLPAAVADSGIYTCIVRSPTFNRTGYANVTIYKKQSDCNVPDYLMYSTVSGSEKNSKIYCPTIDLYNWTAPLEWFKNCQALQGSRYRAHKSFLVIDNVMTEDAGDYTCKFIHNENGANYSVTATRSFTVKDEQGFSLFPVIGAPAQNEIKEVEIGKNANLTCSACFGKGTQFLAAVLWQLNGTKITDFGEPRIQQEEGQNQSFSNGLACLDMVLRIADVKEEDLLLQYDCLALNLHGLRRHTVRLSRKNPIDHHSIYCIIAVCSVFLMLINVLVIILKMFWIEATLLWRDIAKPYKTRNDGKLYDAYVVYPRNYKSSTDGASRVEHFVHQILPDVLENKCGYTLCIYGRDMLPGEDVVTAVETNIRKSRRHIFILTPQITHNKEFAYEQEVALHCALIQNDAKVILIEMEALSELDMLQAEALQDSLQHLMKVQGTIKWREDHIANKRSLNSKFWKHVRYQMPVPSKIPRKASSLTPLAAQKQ
Hits are given with their value; - = inactive.

SMILES	ST2 inh
COCCn1cc(C(=O)N2CCN(c3ccccc3OC)CC2)c2c3ccccc3n(C)c2c1=O	-
Cc1ccc(NC(=O)COc2ccccc2)cc1OCc1cc(=O)n2cccc(C)c2n1	-
COc1cc(CNC(=O)C2CCCN2c2nnc(N3CCCC3=O)s2)cc(OC)c1OC (stereo not drawn)	-
Cc1ccc2nc(-c3ccco3)c(Nc3ccccc3)n2c1	-
O=C(O)c1ccccc1N=Cc1nc(-c2ccccc2F)oc1O	-
CCCOc1ccc(-c2nc3s/c(=C\c4cc(OC)ccc4OC)c(=O)n3n2)cc1	-
O=C(O)[C@@H]1[C@H](C(=O)Nc2cccc3cccnc23)[C@@H]2C=C[C@H]1C2	-
COCCNC(=O)[C@@H](C)[C@@H]1CC[C@@]2(C)CC[C@H](NC(=O)CC(C)(C)C)[C@@H](C)[C@@H]2[C@H]1O	-
Cc1cc(C)c(OCC(O)CN2CCN(c3ccc(F)cc3)CC2)c(C)c1 (stereo not drawn)	-
CCOc1ccc(C=C2C(=O)OC3(CCCCC3)OC2=O)cc1OC	-
Cc1c(NC(=O)C2CC2)cccc1[N+](=O)[O-]	-
CN1C[C@@H](NC(=O)NC2CCCCC2)C[C@H]1c1nc(-c2ccccc2)no1	82%
COc1cc(OC)c(CN2CCN(c3ccccc3F)CC2)cc1Br	36%
Cc1cc(Nc2ccccc2)nc(Nc2ccc(NC(=O)c3ccccc3)cc2)n1	32.0%
O=C(c1cc(Cl)cc(Cl)c1)N1CCCCCC1	-
COc1ccc(-c2cc(C(F)(F)F)nc(NCc3ccccc3)n2)cc1OC	-
O=C1/C(=C/c2c[nH]c3ccccc23)CC/C1=C\c1c[nH]c2ccccc12	-
Cc1ccccc1-n1c(O)c(C=Nc2ccccc2)c2ccccc2c1=O	47.0%
COc1ccc(C(=O)N[C@@H]2CN(C(=O)NC3CCCCC3)CCC[C@H]2O)cc1	82%
COc1ccccc1-n1nc(C(=O)O)c2ccccc2c1=O	-
CCN1CCN(C(=O)c2cn(CC)c(=O)c3cc(OC)c(OC)cc23)CC1	-
C=CCC1c2cccc(C(=O)O)c2C(=O)N1c1cccc(OC)c1 (stereo not drawn)	-
COc1ccccc1C1CC(c2ccc(Br)cc2)=NN1S(=O)(=O)c1ccccc1 (stereo not drawn)	-
C=CC(C)(O)CC1C(C)(O)CCC2C(C)(C)CCCC21C (stereo not drawn)	-
O=C1NN(c2cccc(Cl)c2)C(=O)/C1=C\c1cccn1-c1ccc([N+](=O)[O-])cc1	59%
SMILES	ST2 inh
Cn1c(C(=O)Nc2ccccc2F)cc2c(=O)n3ccccc3nc21	-
COc1ccc(-c2cc(=O)c3cc(F)ccc3o2)cc1OC	-
C=CCc1cccc(OC)c1OCCn1cnc2ccccc2c1=O	-
COC(=O)C1=C(NC(=O)c2cccc3ccccc23)CCS1	44%
O=C1NC(=O)/C(=C/c2ccc(-c3cc([N+](=O)[O-])ccc3Cl)o2)S1	-
Cc1c(CN2CCC3(CC2)C(=O)N(C(C)C)C(=O)N3CCC(C)C)cnn1C	-
O=c1oc2ccccc2cc1-c1csc(Nc2ncccn2)n1	34%
O=C(COC(=O)c1ccccc1O)c1ccc(Br)cc1	90%
CCC1=C(c2ccc(OC)cc2)S(=O)(=O)N(CC(=O)NCc2ccc(N(C)C)cc2)C1=O	-
CC(C)c1ccc(N(C(=O)c2ccc(F)cc2)C2C=CS(=O)(=O)C2)cc1 (stereo not drawn)	-
Cn1c(CSc2nc3ccccc3o2)nc2ccccc21	-
COCCOc1ccc(C(=O)N[C@@H]2CN(C(=O)NCc3ccccc3)CCC[C@H]2O)cc1	-
COCCNC(=O)c1ccc2nc3ccccc3c(=O)n2c1	-
COc1cccc(CNc2ccc3c(c2)ncn3C)c1O	-
Oc1ccc(-c2[nH]ncc2Oc2ccccc2)c(O)c1O	51%
CCCNC(=O)C1CCC(Cn2c(=O)c3sccc3n(CC(=O)N3CCCCC3C)c2=O)CC1 (stereo not drawn)	-
Cc1occc1C(=O)Nc1ccc(Br)cc1	-
Cn1ccc2c(-c3cncnc3)ccnc21	-
O=C(c1cccn2c(=O)c3cc4ccccc4cc3nc12)N1CCN(c2ncccn2)CC1	-
Cc1nc2ccccc2c(C(=O)O)c1C(=O)O	-
Cc1cnccc1CN(C)C(=O)c1ccc2cccnc2n1	-
COc1cc2c(cc1OC)C(C(=O)Nc1ccc(C)c(F)c1)C(c1cccs1)N(C)C2=O (stereo not drawn)	-
Cn1c(=O)c2c(nc(NCc3ccco3)n2Cc2c(F)cccc2Cl)n(C)c1=O	-
COc1ccc(S(=O)(=O)NC[C@H]2O[C@@H](CO)[C@@H](O)[C@H]2N2CCOCC2)cc1	-
Nc1nc(COc2ccccc2Cl)nc(N2CCOCC2)n1	-
O=C1c2ccc([N+](=O)[O-])cc2C(=O)N1c1c[nH]c(=O)[nH]c1=O	-
O=S(=O)(c1cccc2nsnc12)N1CCC(n2c(Cc3ccccc3)nc3cccnc32)CC1	97%
O=C(Nc1ccc2c(c1)OCO2)c1cc(-c2ccc3c(c2)OCO3)on1	-
CCOc1ccc(C(=O)Nc2c(C)cc(Br)cc2C)cc1[N+](=O)[O-]	-
CCOc1ccc(S(=O)(=O)N2CCN(c3nc(C)cc(Nc4ccc(OC)cc4)n3)CC2)cc1	-
